In publication PMC12136788:
Substitutions are numbered along the chain they refer to. Over roughly 5,800 sequences, “enrichment r” has its median near 0.54; the highest 2% begin near 16. What follows is part of a selection rich in the highest values, with near analogues and random picks from the rest.

B1: chr1:37566712:37566813:+|3pUTR|ENSG00000163879|unk|FALSE|unique (ssRNA)
RNA: GGGAGUUCUACAGUCCGACGAUCGCUUUAUUUCCCUAGCACUGGUGAAGGGCUUCAACUGUCAAACCUCAGAACAAAUGCAUUAGGGCCUUAGAAAUGUCAAUGGGGCAGGAAGAAAACACAAUUUCUAACUGCCUGUUUUUGCAACAGAGGAUUGAGCAUCA
B2: chr16:16142165:16142266:+|3pUTR|ENSG00000103222|msi1|total|mutant (ssRNA)
RNA: GGGAGUUCUACAGUCCGACGAUCAUUGAUGUGGGGUAAAUAUUAAGGAGAUGGCCUCAUGGGAAUUUGACCUUGACCCGAAACCGAGACUGAGAGUGAGCAACCAGCUGGAAGGUACUAUGCCAGUCCCCGCAGAAAAAUGUGCAACAGAGGAUUGAGCAUCA
B3: chr20:4701031:4701132:+|3pUTR|ENSG00000171867|msi1|total|mutant (ssRNA)
RNA: GGGAGUUCUACAGUCCGACGAUCCACCGUUUCUGUAAUUGGCUUUUGAAUCAAAGAACCGGGAGACAAUCUAAAAAAUAUCUCCGGUUGGAGAUGACAGAAAUAUGAUUGAUUUGAAGUGGAAAAAGAAAUUCUGUUAAUGUUCAACAGAGGAUUGAGCAUCA
B4: chr19:21059139:21059240:+|3pUTR|ENSG00000118620|unk|total|mutant (ssRNA)
RNA: GGGAGUUCUACAGUCCGACGAUCGUAAAAAUGAAAAUAUUUAAUCCAAAAUUAAGUCUAUGUAAAUAUCAGAGAAUUUACUGCCGAAAUAUAUAAGGCACUGAGACUUCAGAUAUUAUACUAAAUCAGAGUGCUGAGUACCGACAACAGAGGAUUGAGCAUCA
B5: chr17:42200006:42200107:-|3pUTR|ENSG00000173757|unk|total|mutant (ssRNA)
RNA: GGGAGUUCUACAGUCCGACGAUCAAGCUGCCGUUUGCCUUGGCUUGGUUUCAUACACUGAUUUAUUUUUCUAUGCCAGGCAGCCGAGUCUCUCUGCCUCUGAGGAGCAGGCUACCCGCAUCCCACUCAGCCCCUCCCUACCCCCAACAGAGGAUUGAGCAUCA
B6: chr20:3582170:3582271:+|CDS|ENSG00000088812|msi1|FALSE|bound_elsewhere (ssRNA)
RNA: GGGAGUUCUACAGUCCGACGAUCGGCCUUCGGAAGAUCAAUGUGUCCUACUGGUGCUGGGAAGAUAUGUCCCCAUUUACAAAUAGUUUACUACAGUGGAUGCCGUCUGAGCCCAGUGAUGCUGGAUUCUGUGGAAUUUUAUCACAACAGAGGAUUGAGCAUCA
B7: chr3:10101824:10101929:+|3pUTR|ENSG00000144554|unk|total|mutant (ssRNA)
RNA: GGGAGUUCUACAGUCCGACGAUCAAAAUCUCUGAGUCAUGAUUCUGGACUUUGGGAGCCCGUUUUGAAACUCUGAUUUAUUGCCGAACUCCGGCUUGUACCAAUUUUACAAAUAAAUUCUGUUCUAAGUUCUGCCUCAGUUGCCAACAGAGGAUUGAGCAUCA
B8: ENSG00000166086:stop:overlap|stop_codon|ENSG00000166086|stop_codon|NA|stop_codon (ssRNA)
RNA: GGGAGUUCUACAGUCCGACGAUCUCCUGCUGCUGCUUUUCAGGGAGUCAAGUCUAGUCUGCUUUCCAAGGCUGCAUUCUAAGUAGUGAAGCCUCAACUUCAUAUUUACCUAAAGCAGGACACCACACUCUUCCCCUGGCAGCCCAACAGAGGAUUGAGCAUCA
B9: chr1:173734013:173734119:+|CDS|ENSG00000076321|unk|FALSE|unique (ssRNA)
RNA: GGGAGUUCUACAGUCCGACGAUCCAUUGACGAGAGGGCUAUGGAAUUACUGAUUGACUUUGCGUAUACCUCCCAGAUAACAGUAGAAGAGGGCAAUGUUCAGACUCUUCUGCCAGCUGCUUGCCUCCUCCAGCUGGCAGAAAUCAACAGAGGAUUGAGCAUCA
B10: chr10:73251842:73251943:-|CDS|ENSG00000182180|msi1|FALSE|unique (ssRNA)
RNA: GGGAGUUCUACAGUCCGACGAUCUCGGCCGUUCUACCGCAUUGUGGCUGCUCACAACAAGUGUCCCAGGGAUGGCCGUUUCGUAGAGCAGCUGGGCUCCUAUGAUCCAUUGCCCAACAGUCAUGGAGAAAAACUCGUUGCCCUCAACAGAGGAUUGAGCAUCA
B11: chr7:44121865:44121972:-|CDS|ENSG00000106628|unk|FALSE|unique (ssRNA)
RNA: GGGAGUUCUACAGUCCGACGAUCGUGCCAGUGGCAACCUACACCAACUCCUCACAACCCUUCCGGCUAGGAGAGCGCAGCUUUAGCCGGCAGUAUGCCCACAUUUAUGCCACCCGCCUCAUCCAAAUGAGACCCUUCCUGGAGCAACAGAGGAUUGAGCAUCA
B12: chr6:31137533:31137950:-|three_prime_utr|ENSG00000204538|control|control|control (ssRNA)
RNA: GGGAGUUCUACAGUCCGACGAUCGCAUCUCCAGGCACCCACGCCCUCUCCACCCUCUGAUUCCCCGUGAAUUCUUCCCAAUUUAGCCUGUCUCCUUAAACCUCUUCCUCAUUCCCUCGGUUUUAUUCUGAACCCGUAAGGUGGCAACAGAGGAUUGAGCAUCA
B13: chr12:89642165:89642281:-|CDS|ENSG00000070961|unk|FALSE|bound_elsewhere (ssRNA)
RNA: GGGAGUUCUACAGUCCGACGAUCGCCAAAAACCUUUCUUCAAUUAGUAUGGGAAGCAUUACAAGAUGUCACUUUAAUUAUAUUAGAAAUUGCAGCCAUAGUAUCAUUGGGCCUUUCUUUUUAUCAGCCUCCAGAAGGGGAUAACAACAGAGGAUUGAGCAUCA
B14: ENSG00000136451:be:win_2551|3pUTR|ENSG00000136451|bound_else_gene|NA|bound_elsewhere_windowed (ssRNA)
RNA: GGGAGUUCUACAGUCCGACGAUCUCACUAGAGUUUAUGUCUUAUAUUAAAUUGUAUACAGUUUUUAUUCUAACCACUAACUAGGUAGUGUAUGCCCCUUCAGAACAUGCAGAGUGUAUCUUUUUUUAAAUUUCUCCUUCCGUUCAACAGAGGAUUGAGCAUCA
B15: chr13:110149936:110150037:-|3pUTR|ENSG00000187498|msi1|FALSE|unique (ssRNA)
RNA: GGGAGUUCUACAGUCCGACGAUCUUCUUGUAUUAUAAUUAAUUUUCUACCCCCAGAGAUAAAUGUUUGUUUAUAUCACUGUCUAGCUGUUUCAAAAUUUAGGUCCCUUGGUCUGUACAAAUAAUAGCAAUGUAAAAAUGGUUUCAACAGAGGAUUGAGCAUCA
B16: ENSG00000070961:be:win_251|CDS|ENSG00000070961|bound_else_gene|NA|bound_elsewhere_windowed (ssRNA)
RNA: GGGAGUUCUACAGUCCGACGAUCUGUUUGGAAAGAAUUUUAUACCUCCUAAAAAGCCAAAAACCUUUCUUCAAUUAGUAUGGGAAGCAUUACAAGAUGUCACUUUAAUUAUAUUAGAAAUUGCAGCCAUAGUAUCAUUGGGCCCAACAGAGGAUUGAGCAUCA
B17: chr6:57184343:57184440:+|3pUTR|ENSG00000112208|msi1_unk|FALSE|overlapping (ssRNA)
RNA: GGGAGUUCUACAGUCCGACGAUCUCUUCAGUUUUGUGAAUAACAAAACUAGCAAUAUUUUAAUUAUCUAUCUAGAGAUUUUUUAGAUUGAAUUCUUGUCUUGUACUAGGAUCUAGCAUAUUUCACUAUUCUGUGGAUGAAUACCAACAGAGGAUUGAGCAUCA
B18: chr9:76611375:76614569:-|three_prime_utr|ENSG00000106772|control|control|control (ssRNA)
RNA: GGGAGUUCUACAGUCCGACGAUCAUGUUACCUUUUUCCACUUUGCACUACCUGGUGCCAUUCUAAAUUUCUAAGGGGAAAAAUAGAAAGUUUGUUUACUCUUAAGAUAUUUUAUGAAAUUGUGUGUACUUUCCUAUUUUGCCACAACAGAGGAUUGAGCAUCA
B19: chr13:110149936:110150037:-|3pUTR|ENSG00000187498|msi1|total|mutant (ssRNA)
RNA: B15 RNA with U83C, A84C, U99C, A100C, U124C, A125C
B20: ENSG00000136451:be:win_2451|3pUTR|ENSG00000136451|bound_else_gene|NA|bound_elsewhere_windowed (ssRNA)
RNA: GGGAGUUCUACAGUCCGACGAUCUUUAAAUUGGAAGACGCUGGAGGCACUGGGAUGUGAUAUGCCCCUCUCUCUCCCAAUCAGAGCCUGUUGAUAUUACAACAGGGACAGAUGUGUUAGUUGCUCACUAGAGUUUAUGUCUUACAACAGAGGAUUGAGCAUCA
B21: chr1:214663888:214664008:+|3pUTR|ENSG00000117724|msi1|FALSE|bound_elsewhere (ssRNA)
RNA: GGGAGUUCUACAGUCCGACGAUCAGGAGAAAACAAUUCCUUAGAAGUCUUAAAUAUAUUGUACUCUUUAGAUCUCCCAUGUGUAGGUAUUGAAAAAGUUUGGAAGCACUGAUCACCUGUUAGCAUUGCCAUUCCUCUACUGCACAACAGAGGAUUGAGCAUCA
B22: ENSG00000136451:be:win_2501|3pUTR|ENSG00000136451|bound_else_gene|NA|bound_elsewhere_windowed (ssRNA)
RNA: GGGAGUUCUACAGUCCGACGAUCUCCCAAUCAGAGCCUGUUGAUAUUACAACAGGGACAGAUGUGUUAGUUGCUCACUAGAGUUUAUGUCUUAUAUUAAAUUGUAUACAGUUUUUAUUCUAACCACUAACUAGGUAGUGUAUGCAACAGAGGAUUGAGCAUCA
B23: ENSG00000070961:be:win_301|CDS|ENSG00000070961|bound_else_gene|NA|bound_elsewhere_windowed (ssRNA)
RNA: GGGAGUUCUACAGUCCGACGAUCUUAGUAUGGGAAGCAUUACAAGAUGUCACUUUAAUUAUAUUAGAAAUUGCAGCCAUAGUAUCAUUGGGCCUUUCUUUUUAUCAGCCUCCAGAAGGGGAUAAUGCACUUUGUGGAGAAGUUCAACAGAGGAUUGAGCAUCA
B24: chr1:214663888:214664008:+|3pUTR|ENSG00000117724|msi1|total|mutant (ssRNA)
RNA: B21 RNA with U41C, A42C, U68C, A69C, U83C, A84C, U120C, A121C

What follows are binders tested against MSI1 full-length (mouse, UniProt Q61474 1-362) (assay: nsRBNS (natural sequence RNA bind-n-seq); RBNS binding buffer (assumed for nsRBNS): 25 mM Tris pH 7.5, 150 mM KCl, 3 mM MgCl2, 0.01% Triton X-100, 500 ug/ml BSA, 20 U/ml SUPERase-In, 4 C; UNK is unkempt and MSI1 is Musashi-1; names of the RNAs are library labels; protein concentration not given here; high values mean tight binding).
Chain of MSI1 full-length (Q61474 whole entry): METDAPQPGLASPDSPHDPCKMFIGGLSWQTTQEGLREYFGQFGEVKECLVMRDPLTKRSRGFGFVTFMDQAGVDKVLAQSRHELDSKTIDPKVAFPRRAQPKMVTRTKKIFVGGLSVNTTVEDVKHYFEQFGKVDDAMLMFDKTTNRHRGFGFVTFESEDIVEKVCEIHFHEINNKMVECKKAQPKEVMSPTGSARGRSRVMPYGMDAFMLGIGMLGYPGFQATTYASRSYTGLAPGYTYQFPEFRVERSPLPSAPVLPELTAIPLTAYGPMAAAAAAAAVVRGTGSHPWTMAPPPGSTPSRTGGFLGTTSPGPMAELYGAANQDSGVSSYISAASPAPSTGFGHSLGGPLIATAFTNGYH

Row | Binder | binding signal [enrichment R]
1 | B1 | 0.39
2 | B2 | 0.411
3 | B3 | 0.277
4 | B4 | 4.16
5 | B5 | 0.705
6 | B6 | 0.86
7 | B7 | 0.338
8 | B8 | 0.461
9 | B9 | 1.23
10 | B10 | 0.318
11 | B11 | 0.629
12 | B12 | 0.944
13 | B13 | 9.09
14 | B14 | 10.4
15 | B15 | 30.3
16 | B16 | 17.2
17 | B17 | 4.43
18 | B18 | 1.45
19 | B19 | 3.28
20 | B20 | 1.47
21 | B21 | 16.4
22 | B22 | 25.2
23 | B23 | 9.77
24 | B24 | 0.406
